# Assay outcomes deposited in PubChem by National Center for Advancing Translational Sciences (NCATS).
# Shown are actives, neighbours in structure and some others; about 3.8% of the full set was active somewhere.
# SKOV3 invasion – Primary qHTS assay for Inhibitors of ovarian cancer metastasis using an organotypic tumor microenvironment (TME) model; Potency, µM (top dose mostly 45.8 µM), for inactives: at the top dose activity change, negative = inhibition, usual class: inhibitors; 0.1% of 46,000 active; AID 1963576, 2024; SKOV3ip1-GFP adhesion/invasion on 3D omental model, fluorescence;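 further: potency means the concentration at half of the fitted maximal effect; plate controls were DMSO wells for no effect and tomatine positive control wells for full effect; nearly all actives have a fitted effect of over 65% in size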
#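 A 3D layer of primary human omental fibroblasts, mesothelial cells, fibronectin and collagen I, grown 48 hr, received SKOV3ip1-GFP cells in serum-free medium plus compounds at 0.36-46 umol/L. After 2 hr RT and 16 hr 37 C, fixed adherent GFP cells were counted; normalized to DMSO and tomatine.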
# FH mod – Identification of activators of human fumarate hydratase by quantitative high-throughput screening | Fumarate hydratase, mitochondrial (Homo sapiens), P07954 | FH coupled MDH/diaphorase resazurin fluorescence, 15 min | Potency, µM (titrated, usually from 79.9 µM), without a hit: at the highest dose activity change, negative = inhibition, hits mostly inhibitors | 0.22% of 54,000 active | AID 1347055, 2019; further: potency means the concentration at half of the fitted maximal effect; on the % scale 0 is the no-effect control and ±100 the full control effect; the screen sought activators but most active calls are inhibition curves; nearly all actives have a fitted effect of over 45% in size
# NTMT1 inh – Primary qHTS for Inhibitors of N-terminal methyltransferase 1 (NTMT1): MTaseGlo Assay | NTMT1 MTase-Glo SAH luminescence, purified enzyme | 2.5% of 59,000 active | N-terminal Xaa-Pro-Lys N-methyltransferase 1 (Homo sapiens), Q9BV86 | Potency, µM (titrated, usually from 114 µM), for the others: top-dose activity change, negative = inhibition, most hits filed as inhibitors;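 further: potency means the concentration at half of the fitted maximal effect; plate controls were DMSO vehicle for no effect and no enzyme for full effect; nearly all actives have a fitted effect of over 65% in size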
# Target sequence (Q9BV86 whole entry, looked up): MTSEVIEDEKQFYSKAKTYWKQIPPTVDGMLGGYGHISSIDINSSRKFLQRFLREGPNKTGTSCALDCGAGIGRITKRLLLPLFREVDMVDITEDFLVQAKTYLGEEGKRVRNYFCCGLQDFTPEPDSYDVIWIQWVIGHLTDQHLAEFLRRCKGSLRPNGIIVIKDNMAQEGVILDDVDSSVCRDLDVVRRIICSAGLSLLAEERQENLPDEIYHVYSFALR
# GPR32 ag – qHTS for Agonists of Human Resolvin D1 Receptor DRV1; Probable G-protein coupled receptor 32 (Homo sapiens), O75388; CHO-K1 GPR32 beta-arrestin PathHunter luminescence, 90 min; zero percent set by DMSO-only wells; activation, % at 76.9 µM; 2.5% of 48,000 active; AID 1346428, 2018;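 active means activation of at least 60% and not above a set upper limit, about 1 call in 100 departs from these limits; inconclusive means activation of 40% to 60%, or above that upper limit; inactive means activation under 40%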; further: 0% is about no effect
# Target sequence (O75388 whole entry, looked up): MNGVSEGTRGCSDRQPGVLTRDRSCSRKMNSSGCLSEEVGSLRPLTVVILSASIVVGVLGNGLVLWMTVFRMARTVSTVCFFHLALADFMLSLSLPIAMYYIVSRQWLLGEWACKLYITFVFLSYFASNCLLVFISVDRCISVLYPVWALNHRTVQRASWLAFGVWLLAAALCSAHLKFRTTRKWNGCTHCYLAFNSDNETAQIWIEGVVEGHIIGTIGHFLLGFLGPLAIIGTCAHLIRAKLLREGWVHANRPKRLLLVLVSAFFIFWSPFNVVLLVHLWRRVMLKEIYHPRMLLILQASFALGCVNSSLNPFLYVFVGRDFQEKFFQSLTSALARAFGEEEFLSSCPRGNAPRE
#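 CHO-K1 cells stably expressing ProLink-tagged GPR32 and Enzyme Activator-tagged beta-arrestin were seeded at 2,500 cells/well overnight, exposed to compounds for 90 min at 37 °C, then read by beta-Gal complementation chemiluminescence after 1 h detection reagent.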
# * marks the source's active call; other numbers are inactive results; i = inactive; ? = inconclusive; . = not tested or not shown; ! = repeats disagree; [ ] = another dose, or the depositor's remark. Unless noted, the call rests on the fitted dose curve; in most records, active means well fitted curve in the direction sought with a large enough effect; inconclusive means small, poorly fitted or top-dose-only effect, or another doubt; inactive means no such curve, though single readings can be large; an effect the other way counts as inactive or inconclusive.
SMILES,SKOV3 invasion,FH mod,NTMT1 inh,GPR32 ag
COc1cc(OC)cc(-c2ccc3ncc4ccc(=O)n(-c5ccc(N6CCNCC6)c(C(F)(F)F)c5)c4c3c2)c1,7%,-20%[53.3 µM],43µM*,.
CCOc1cc2ncc(C#N)c(Nc3ccc(F)c(Cl)c3)c2cc1NC(=O)C=CCN(C)C,-2%,0%[53.3 µM],3.8µM*,.
COc1cc(C2c3c(-c4c(C)cc(C)cc4O)n[nH]c3C(=O)N2Cc2ccco2)cc(OC)c1OC (stereo not drawn),0%,-8%,14%,65*
CCOC(=O)c1cccc(Nc2cc(-c3ccccc3)ncn2)c1,-9%,?,?,27
COc1cc(OC)c(NC(=O)c2ccc(-n3cnc4cccnc43)cc2)cc1Cl,-2%,-1%,-3%,15
O=c1c2cc3c(cc2nc2sc(Nc4ccccc4)nn12)OCO3,-5%,-9%,?,-4
C=C(C)C1=C[C@@]2(C)C(=CC1=O)CC[C@@H](O)[C@@H]2C,.,-1%,-3%[57.5 µM],.
CC(=O)N1c2ccccc2CC1C(=O)N1CCN(c2cccc(C)c2C)CC1 (stereo not drawn),38%,-8%,-1%,116*
O=C(Nc1cccc(OCc2cc(=O)n3c4c(sc3n2)CCCC4)c1)c1ccc(F)cc1,i,19%,3%,22
COc1ccc(-n2ccnc(NCCc3ccc(S(N)(=O)=O)cc3)c2=O)cc1Cl,i,5%,14%,?
O=C(NOCC1CC1)c1cc(Br)c(F)c(F)c1Nc1ccc(I)cc1Cl,.,-24%[53.3 µM],.,.
CCOc1ccc(CCNC(=O)c2ccc3[nH]c(C)c(C)c3c2)cc1,20%,?,-21%,72*
Cc1ccc(CS(=O)(=O)c2ncc(Cl)c(C(=O)Nc3nc4ccc(C)cc4s3)n2)cc1,25µM*,9%,12%,70*
CCOc1cccc(C2CC(=O)Nc3cc4c(cc32)OCCO4)c1 (stereo not drawn),-18%,-9%,-3%,-6
O=C1CC(c2ccc(Cl)cc2)c2cc3c(cc2N1)OCCO3 (stereo not drawn),i,-18%,-7%,80*
COc1cccc(CNC(=O)CN(c2ccc(C(C)C)cc2)S(=O)(=O)c2c(C)n[nH]c2C)c1,i,-13%,-2%,71*
COc1ccc(CNC(=O)CSc2nc3ccccc3nc2Cc2ccccc2OC)cc1,-6%,3%,11%,-12
CCc1cccc(NC(=O)c2nnn(Cc3ccc(SC)cc3)c2N)c1,9%,4%,13%,62*
Cc1ccc2c(c1)c1c(c(=O)n(-c3cccc(Cl)c3)c(=O)n1CC(=O)NCCC1=CCCCC1)n2C,4%,0%,12%,-4
COc1ccc(NS(=O)(=O)c2ccc(NS(=O)(=O)c3ccc4c(c3)OCCO4)cc2)cc1,i,-20%,-9%,68*
Cc1c(C(=O)OCc2ccco2)[nH]c2c1C(=O)CC(c1ccco1)C2 (stereo not drawn),.,.,-22%[57.5 µM],.
CN(C)C/C=C/C(=O)Nc1cc2c(Nc3ccc(F)c(Cl)c3)ncnc2cc1O[C@H]1CCOC1,.,.,3.2µM*,.
CCOC(=O)N1CCN(C(=O)c2ccc3c(c2)N(Cc2cc(C)ccc2C)C(=O)c2ccccc2S3=O)CC1 (stereo not drawn),i,-17%,89µM*,-12
COCCCOc1ccnc(CS(=O)c2nc3ccccc3[nH]2)c1C (stereo not drawn),9%,3%,18µM*!,11
COc1ccc(C)cc1NC(=O)CCS(=O)(=O)c1cc2c3c(c1)CCN3C(=O)CC2,6%,-5%,45µM*,-5
SMILES,SKOV3 invasion,FH mod,NTMT1 inh,GPR32 ag
CS(=O)c1ccc(-c2nc(-c3ccc(F)cc3)c(-c3ccncc3)[nH]2)cc1 (stereo not drawn),29%[92.2 µM],8%,35µM*,.
O=S(=O)(Nc1ccc(Cl)cc1)c1ccc(NS(=O)(=O)c2ccc3c(c2)OCCO3)cc1,34%,?,-5%,24
Cc1ccc(CCNC(=O)c2ccc3[nH]c(C)c(C)c3c2)cc1,9%,35µM*,?,2
CCOc1ccc(Cc2nccc3cc(OCC)c(OCC)cc23)cc1OCC,.,-4%[53.3 µM],-20%[57.5 µM],88*
COc1cc(C2c3c(-c4cc(C)ccc4O)n[nH]c3C(=O)N2Cc2ccco2)cc(OC)c1OC (stereo not drawn),4%,22µM*,7%,-17
O=C(Nc1ccc(Cl)cc1)N1CCN(c2ccc3nnc(-c4ccccc4)n3n2)CC1,i,?,0%,19
CCN(CCCNC(=O)c1cc2cc3ccc(OC)cc3nc2s1)c1cccc(C)c1,-17%,-7%,79µM*,?
Nc1ccc(O)c([N+](=O)[O-])c1,.,?,35µM*,-100
Cc1nn(C)c2c1c(-c1ccccc1)cc(=O)n2CC(=O)NC(C)(C)C,1%,-6%,-15%,91*
O=C(CCS(=O)(=O)c1cc(Br)cc2c1N(C(=O)C1CC1)CC2)N1CCN(c2ccccc2)CC1,-28%,0%,28%,2
CCc1ccc(CNC(=O)CN(c2ccc(C)cc2)S(=O)(=O)N(C)C)cc1,-8%,-2%,-12%,87*
O=C(NCc1cccc(F)c1)c1ccc(NC(=O)c2nsc3ccccc23)cc1,-1%,-7%,45µM*,-12
NC(=O)c1nc(Nc2ccccc2)sc1NC(=O)c1c(F)cccc1F,8%,5%,-6%,-2
CN(C)c1ccc(Nc2nc3ccccc3n3nnnc23)cc1,4%,-25%,?,-15
Cc1ccc(-n2ncc3c(N4CCN(c5ccccc5)CC4)ncnc32)cc1C,-15%,-2%,-1%,6
COc1ccc(Nc2oc(-c3ccc(COc4ccc(OC)cc4)o3)nc2C#N)cc1,-4%,3%,6%,71*
CCOC(=O)NNc1nncc2ccccc12,.,-7%[53.3 µM],-1%[57.5 µM],3
O=C(NCCc1nc2ccccc2n1CCCOc1ccc(Cl)cc1)C1CCCCC1,-9%,?,13%,18
O=c1oc2cc(O)ccc2cc1-c1nnc(Nc2ccccc2F)s1,?,-1%,50µM*,6
O=C(COc1ccc2oc3c(c2c1)CCCC3)Nc1ccc(Br)cc1,i,12%,6%,6
Cc1ccc(Cl)cc1-n1ncc2c(NCCCc3ccccc3)ncnc21,9%,?,-2%,78*
CCOc1ccc(NC(=O)c2cnn3c2NC(c2cccc(OC)c2)=CC3c2ccccc2)cc1 (stereo not drawn),0%,-30%,-15%,-25
Cc1cc(O)c2c(O)c3c(O)cccc3cc2c1,.,-13%[53.3 µM],-23%[57.5 µM],108*
COc1cccc(CNC(=O)Nc2nc(-c3ccncc3)cs2)c1,.,-2%,-9%[57.5 µM],.
O=C(Nc1ccc(F)c(C(F)(F)F)c1)Nc1nc(-c2ccncc2)cs1,.,.,4%[57.5 µM],.
O=C(Cn1c(=O)oc2cc(S(=O)(=O)NCc3ccccc3)ccc21)Nc1cccc(F)c1,i,0%,23%,67*
CC(C)C(=O)N1c2nc(-c3ccco3)nn2C2(CCCCC2)[C@@H]2CCCC[C@@H]21,-14%,2%,89µM*,-14
COc1ccc(NC(=O)CSc2c3c(nc4ccccc24)CCC3)cc1Cl,i,2%,7%,1
c1cncc(CNc2ncnc3ccc(-c4cccnc4)cc23)c1,.,.,-4%[57.5 µM],.
